From PubChem BioAssay (NCI)
About 83,000 compounds went through this panel and 20% of them were active in at least one assay; those are over-represented in the sample as a whole.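 The test compound was applied at a single concentration to cells in 96-well plates for 48 hours, and percent growth was recorded.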 Values without a mark were called inactive. Active and inactive are the calls of the source. Rule for the calls: active = growth percent below 10; inactive = the rest.

Tests used:
Assay in all cases: NCI-60 one-dose screen, 48 h (100 = growth as untreated, 0 = no growth, -100 = all killed)
Conditions in all cases: 10 µM unless noted
[1] = test system: EKVX NSCLC
[2] = test system: SN12C renal
[3] = test system: UO-31 renal
[4] = test system: ACHN renal
[5] = test system: CAKI-1 renal
[6] = test system: A498 renal
[7] = test system: CCRF-CEM leukemia
[8] = test system: MOLT-4 leukemia
[9] = test system: SR leukemia
[10] = test system: TK-10 renal

Compound	growth [1]	growth [2]	growth [3]	growth [4]	growth [5]	growth [6]	growth [7]	growth [8]	growth [9]	growth [10]
COC(=O)CCC1=C(C)/C(=C/c2[nH]c(-c3ccc[nH]3)cc2OC)N=C1C	46.4%	34.8%	-50.9% (active)	8.35% (active)	11.1%	66.8%	-23.6% (active)	-28.3% (active)	-32.1% (active)	
O=[N+]([O-])c1ccc(N/N=C/c2c(O)ccc3ccccc23)nc1	32.3%	49.4%	9.52% (active)	15%	6.36% (active)	111%	2.5% (active)	10.5%	14.1%	
CC(C)(C)c1ccc(S(=O)(=O)O)s1	92.7%	97.7%	40.1%		-3.29% (active)	95.4%	102%		73.1%	110%
CCCCCCC(C)(O)c1ccccc1 (configuration not stated)	101%	96.7%	80.3%		96.8%	145%	91.9%	106%	97.6%	106%
COc1ccc(C(=O)/C=C/c2c(Cl)nc3c(c(C)nn3-c3ccccc3)c2-c2ccc(Br)cc2)cc1	109%	99.4%	88.1%	101%	100%	112%				
Cc1cc(N2CCOCC2)nc(N2CCOCC2)n1	95.7%	95.5%	-1.48% (active)	108%	96.7%	100%	95.3%	104%	105%	
c1ccc2cc(C[n+]3ccn(CCCCCCCn4cc[n+](Cc5ccc6ccccc6c5)c4)c3)ccc2c1	27.9%	24.2%	76.7%		91.9%	-3.36% (active)		56.1%	50.9%	70.6%
COc1ccc(OC)c(/C=C/c2nc(=S)n(-c3ccc(Cl)cc3)[nH]2)c1	75.2%	66.2%	47.1%				60.6%	52.8%	38.3%	88.8%
ClC1=C(Cl)C(=C2C(Cl)=C(Cl)C(Cl)=C2Cl)C(Cl)=C1Cl	105%	98.5%	81%			88.2%		82.1%	103%	94.1%
O=C(NN(C(=O)c1ccccc1)c1cccs1)c1ccccc1	112%	97.1%	66.1%		110%		93.8%	107%	100%	91.7%
O=C(/C=C/c1cccnc1)NCCCCC1CCCN(C(=O)c2ccccc2)C1 (configuration not stated)	106%	38.3%	39.9%		-15.7% (active)	101%	41.5%	43.8%	33%	103%
Clc1ccc2c(Nc3ccc4oc(NCCN5CCCC5)nc4c3)ccnc2c1	104%	83.7%	66.2%	98.2%	94.1%	90.6%	70.2%	66.6%	1.43% (active)	
Cc1nn(-c2ccc(Cl)cc2)c2nc3c(nc12)C(=O)c1ccccc1-3	49.6%	78.8%	110%	65.1%	82.9%	-3.2% (active)				
Nc1nc(SCC2(CCl)COC2)c2[nH]cnc2n1	107%	100%	75.9%		105%		101%	89%	83.8%	102%
COc1ccc(C2CC(c3cccc(Nc4ccnc5cc(Cl)ccc45)c3)=NN2C=O)cc1 (configuration not stated)	39.4%	37.9%	22.8%	45.5%	17.4%	7.17% (active)	7.54% (active)	15.8%	6.76% (active)	
CCCc1cc(=O)n2c(C(=O)Nc3ccccc3OC)c(C(=O)Nc3ccc(F)cc3)sc2n1	52.8% [30 µM]	58.1% [30 µM]	19.7% [30 µM]		5.5% [30 µM] (active)	90% [30 µM]	58.4% [30 µM]	65.8% [30 µM]	9.34% [30 µM] (active)	37.7% [30 µM]

Compound	growth [1]	growth [2]	growth [3]	growth [4]	growth [5]	growth [6]	growth [7]	growth [8]	growth [9]	growth [10]
CN(C)c1nc(-c2ccco2)n2nc(-c3ccco3)cc2n1	77%	93.4%	40.5%	96.5%	90.7%	79.9%	93%	97.3%	73.8%	
C=C1CC[C@@H]2[C@](C)(COC(C)=O)[C@H](OC(C)=O)CC[C@@]2(C)[C@@H]1CC(Nc1ccc(S(=O)(=O)Nc2cc(C)on2)cc1)C1=CCOC1=O (some centres not stated)	81.9%	31.8%	56.9%		44%	98.6%		-7.86% (active)	1.4% (active)	58.4%
O=C1NCN(CCO)CN1	98.9%	96.5%	97.2%		92.8%	106%	99.7%	121%	122%	107%
c1ccc(-n2nnnc2-c2cccc3ccccc23)cc1	54.1%	39.9%	28.7%	52.9%	21.8%	32.6%	9.58% (active)	29.8%	20.5%	
C[C@@H]1CC[C@H]2[C@@H](C)C(O)O[C@@H]3O[C@]4(C)CC[C@@H]1[C@]32OO4 (some centres not stated)	29.9%	23.6%	1.61% (active)	22.1%	22.9%	68.2%	28.5%	33.8%		
CC/C=C\C=C/C(=O)N/C=C/CC1Cc2cccc(O)c2C(=O)O1 (configuration not stated)	88.8%	101%		145%	69.5%	47.9%		47.5%	-67.6% (active)	
OC(c1cc(C(F)(F)F)nc2c(C(F)(F)F)cccc12)C1CCCCN1 (configuration not stated)	76.4%		41.8%		48.4%	53%	65.2%	19.7%	12.7%	
Clc1cccc(Cc2cn3cc(-c4ccccc4)nc3s2)c1		68.2%	49.7%	27.9%	47.8%	84.9%	63.4%	64.1%		69.2%
C/C(=C\CCc1ccoc1)CC/C=C(\C)CCCN1CCC(CO)CC1		71.1%	75.1%	59.4%	82.7%	45%	37.9%	24.6%	2.6% (active)	97.2%
Cc1nn(-c2ccccc2)c2nc3c(nc12)C(=O)CCC3		90.1%	66.4%	95.5%	101%	81.7%				104%
CCN(CC)CCCNCCCNc1cc(OC)cc2cccnc12	80.7%		88.1%	101%	97.6%	76.4%	88.9%	75.6%	79.5%	112%
COc1cc(/C=C/C(=O)c2ccc(F)cc2)ccc1OCCCCCOc1cc2c(cc1OC)C(=O)N1CCCC1C=N2 (configuration not stated)	-20.9% (active)	-2.73% (active)		-9.07% (active)	-1.54% (active)	-65.5% (active)			-32.6% (active)	-9.06% (active)
CN(C)c1ccc(/C=C\c2ccnc3ccccc23)cc1	34.5%	76.1%	34.6%		77.2%	63.9%	29.5%	66.7%	-32.4% (active)	
CCC(C)(C)C(=O)O[C@H]1C[C@@H](C)C=C2C=C[C@H](C)[C@H](CC[C@@H]3C[C@@H](O)CC(=O)O3)[C@H]21	51.7%		52.1%		-33.5% (active)	-38.8% (active)	62.5%	72.8%		
COC1=CC(c2ccc[nH]2)=N/C1=C\c1[nH]c(C)c(C(=O)CCC(=O)Oc2ccc3c(c2)CCC2C3CC[C@]3(C)C(=O)CC[C@@H]23)c1C (some centres not stated)		63.3%	52.9%	62.7%	60.1%	102%	32.9%	25.6%	10.1%	107%
NC(=O)c1ncn([C@@H]2O[C@H](CO)[C@@H](O)[C@H]2O)n1		89.3%	73.5%	83.1%	85.4%	110%	76.9%	72.3%		95.5%
